SMILES strings stand for the structures. The whole screen tested about 300,000 compounds, of which about 3,200 (1.1%) were called active. For the sample, actives were picked, then their nearest neighbours and some compounds at random. Unmarked numbers belong to inactive results.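 Rule for the calls: active = inhibition above the campaign mean inhibition plus 3 SD (cut at about 35% in these data); inactive = the rest.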

Our source for the inhibition values is PubChem BioAssay AID1974 (The Scripps Research Institute Molecular Screening Center, 2009).

In the experiment the target is Glutathione S-transferase omega-1 (Homo sapiens) (UniProt P78417). In words: human GSTO1 enzyme inhibition – biochemical, fluorescence polarization, counter-screen for RBBP9 inhibitor project, primary screen (AID 1974).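 Note: 0% = GSTO1-1 with DMSO and 100% = wells lacking GSTO1-1 enzyme.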 Particulars: recombinant GSTO1, activity-based probe fluorescence polarization; at 5.96 µM; stronger effect = higher value.
Glutathione S-transferase omega-1 (Homo sapiens), sequence (P78417 whole entry, looked up): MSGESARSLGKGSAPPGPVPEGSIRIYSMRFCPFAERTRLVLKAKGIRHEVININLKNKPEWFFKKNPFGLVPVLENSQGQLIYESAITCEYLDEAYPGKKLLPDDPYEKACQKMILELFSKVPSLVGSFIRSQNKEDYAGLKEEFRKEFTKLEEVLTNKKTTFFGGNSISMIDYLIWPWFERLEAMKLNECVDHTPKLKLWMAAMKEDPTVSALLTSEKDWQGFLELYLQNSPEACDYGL
What is called inhibition is the relative decrease from the control value, in per cent. On to `Cc1ccsc1C(=O)N/N=C/c1ccc([N+](=O)[O-])cc1`, for which the inhibition is 0.47%.

Consider `O=C(NCCSc1ncc(-c2ccccc2)[nH]1)c1ccco1`, for which the inhibition is 5.65%.

Regarding `O=C1CCCN1C(=O)COc1ccc([N+](=O)[O-])cc1`, the inhibition was -4.91%.

Take `COc1ccc(N2CCN(C(C)=C3C(=O)c4ccccc4C3=O)CC2)cc1`: the inhibition was 2.82%. Next, `O=S(=O)(Nc1ccc(OC(F)(F)F)cc1)c1cccc2nonc12`: 10.2%; `CC(C)(C)c1ccc(NC(=O)NCc2ccco2)cc1`: 3.61%. Turning to `O=C(CCl)Nc1cccc(CP(=O)(c2ccccc2)c2ccccc2)c1`, the inhibition was 87.8% (active). Next, `Cc1c(C)c2ccc(OCC(=O)N3CCC(C(=O)O)CC3)c(C)c2oc1=O`: -1.66%; `Cc1onc(-c2c(F)cccc2Cl)c1C(=O)N(C)CC(=O)Nc1cccc(F)c1`: 6.99%. `O=c1[nH]c(=O)c2nc3ccccc3nc2[nH]1`: the inhibition was 5.15%.

Consider `CC1C(=O)Nc2ccccc2N1C(=O)c1c(F)cccc1F` (stereo not given), for which the inhibition was 4.45%.

On to `O=C(CCc1[nH]c2ccccc2c1Sc1ccccc1)N(CCO)CCO`, for which the inhibition is 3.25%. The same measure for `COc1ccc(OC)c(Nc2nc(-c3ccc(O)c(O)c3)cs2)c1`: 57.3% (active). For `CCC(C)NC(=O)C1c2ccccc2Oc2ccccc21` (stereo not given), the inhibition was 2.29%. Next, `O=C(Cc1c[nH]c2ccccc12)OCCOC(=O)Cc1c[nH]c2ccccc12`: -2.78%.

As for `O=C(CSc1n[nH]c(-c2cccs2)n1)N1CCCCC1`, the inhibition was 0.4%. Regarding `CN1c2ccc(C=O)c3c(C=O)ccc(c23)N(C)C1(C)C`, the inhibition was 72.9% (active). Next, `Nc1ccccc1/C=N\N=C/c1ccccc1N`: 8.02%; `CCC(Oc1ccccc1C)C(=O)Nc1ccc(S(=O)(=O)Nc2cc(C)on2)cc1` (stereo not given): -0.82%. Regarding `O=C(OCc1nnc(-c2ccccc2)o1)c1cc(=O)[nH]c2ccccc12`, the inhibition is 8.64%. Next, `O=C(Nc1cccc(F)c1)c1cc(-c2ccco2)nc2ccccc12`: -14.9%; `O=C(NCCS(=O)(=O)N1CCN(c2ccccc2)CC1)c1ccco1`: 1.82%. Next, `Oc1ccc2ccccc2c1N=Nc1nccs1`: 52% (active); `CCOc1ccc(NC(=O)CSc2nc3c(c(=O)n2-c2ccccc2OC)SCC3)cc1`: 9.5%. Next, `CCCN1CC=C2C(C#N)=C(N)C(C#N)(C#N)C(c3cc(OC)ccc3OC)C2C1` (stereo not given): 3.38%; `Cc1ccccc1Cn1c(=O)[nH]c2ccccc21`: 8.19%; `O=C(Nc1cc2c3c(c1)CC(=O)N3CCC2)c1ccccc1F`: -2.65%. As to `Cc1[nH][nH]c(=O)c1C(c1ccc(-c2ccc(Cl)cc2)o1)c1c(C)[nH][nH]c1=O`, the inhibition is 65.6% (active). Regarding `COCCNC(=O)Nc1ccc2nc(-c3ccco3)c(-c3ccco3)nc2c1`, the inhibition is 69.1% (active). As for `CCCS(=O)(=O)Nc1c(C(=O)O)[nH]c2ccccc12`, the inhibition was 0.73%.

With `C/C(=N/Nc1ccc(Cl)cc1)c1cnnc(-c2ccccc2)n1`, the inhibition is -2.69%. The same measure for `CC1=CC(C)(C)Nc2ccc(OC(=O)CN3C(=O)C4CCCCC4C3=O)cc21` (stereo not given): 48.4% (active); for `N#CC1=C(N)C(C#N)(C#N)[C@H](c2ccsc2)[C@H]2COCC=C12`: 10.3%; for `Cc1cccc(NS(=O)(=O)c2cc(Cl)ccc2Cl)n1`: -9.4%. Consider `Cc1ccc(C)c(-c2nnc(NC(=O)CS(=O)(=O)c3ccccc3)o2)c1`, for which the inhibition was 9.44%.

For the compound `Cc1cc(O)c(Sc2ccccc2)c(=O)o1`, the inhibition is 10.2%.

For `NC(=S)N/N=C/c1coc2cc(Cl)ccc2c1=O`, the inhibition was 0.72%. The same measure for `CCN(CCCNC(=O)c1ccc2c(c1)NC(=O)CN2C)c1cccc(C)c1`: 52.9% (active); for `Oc1cc2c(cc1O)CN(C(=S)NCCc1ccc(Cl)cc1)CCC2`: -0.15%. Next, `CCCCN(C1CCS(=O)(=O)C1)S(=O)(=O)c1ccc(C(C)C)cc1` (stereo not given): -0.04%; `COC1=C(N2CCOCC2)C(=O)c2ccccc2C1=O`: 57.8% (active); `CCc1noc(C)c1C(=O)N1CCCSC1=Nc1ccccc1OC`: -0.08%. Consider `COc1ccc2c(c1)[C@H]1[C@H](CO2)[C@H](c2ccccc2)[C@]2(C)C(=O)Nc3cc(F)c(F)cc3C(=O)N12`, for which the inhibition is -3.75%. Next, `O=C(NCC1CC1)c1onc(CSc2ccccc2)c1C(=O)NCC1CC1`: 4.37%; `Cc1nn(CC(=O)Nc2nc3ccccc3s2)c(C)c1[N+](=O)[O-]`: 11.3%; `CN1CCN(c2ccc(NC(=O)c3ccccc3)cc2)CC1`: 2.04%. The same measure for `Cc1cc2nc3c(=O)n(Cc4ccccc4)c(=O)[nH]c3nc2cc1N`: 44.9% (active); for `O=C(Cc1ccc(Br)cc1)NCCN1CCOCC1`: -0.16%; for `CCN1CCN(c2ccc(S(=O)(=O)N3CCCCC3)cc2NC(=O)c2cccc(NC(C)=O)c2)CC1`: 0.88%. For `COC(=O)c1cc(CNC(=O)CC(C)c2ccccc2)ccc1OC` (stereo not given), the inhibition is 3.39%. The same measure for `Cc1ccc(NC(=O)C(C)OC(=O)Cc2c[nH]c3ccccc23)cc1S(=O)(=O)N1CCOCC1` (stereo not given): 11.7%; for `CC1=C/C(=N\OS(=O)(=O)c2ccccc2)C=CC1=O`: 49.7% (active); for `COc1ccc(S(=O)(=O)N2CCCCC2)cc1NC(=O)COc1ccccc1`: -8.4%. Turning to `Cc1ccsc1/C=N/NC(=O)Cc1cc(=O)[nH][nH]1`, the inhibition is 37.2% (active).

`COC(C[C@@H](O)C[C@H](O)[C@H](C)OCc1ccccc1)OC`: the inhibition is 3.16%. The same measure for `O=C(Nc1ccccc1)O/N=C1\CCCCC1c1ccc([N+](=O)[O-])cc1[N+](=O)[O-]` (stereo not given): -4.23%; for `C[C@H]1CC[C@]2(O[C@@H](CCO)C[C@@H](O)[C@@H]2O)O1`: 1.91%. Next, `CC(=O)CC[C@@H](C)O[C@@H]1OC(C)[C@H](O)CC1O` (stereo not given in full): -1.35%. The same measure for `COc1ccc(C)cc1Nc1nc(-c2c(C)[nH]c3ccccc23)cs1`: 0.17%; for `Cc1cc(C)n2nc(C(=O)OC(C)C(=O)c3cc(C)c(C)cc3C)nc2n1` (stereo not given): 3.12%.

As to `CC(Sc1nn(-c2ccc(Cl)cc2)c(=S)s1)C(=O)NCC1CCCO1` (stereo not given), the inhibition is -4.24%. Consider `CCOC(=O)[C@H]1[C@H]2COc3ccc(OC)cc3[C@@H]2N2C(=O)c3ccc(F)cc3NC(=O)[C@@]12C`, for which the inhibition was 8.55%. The same measure for `CCN(CC(=O)NCc1ccc(Cl)cc1)C(=O)CSc1ccccc1`: -6.37%; for `O=C(CN1C(=O)c2ccccc2C1=O)NCc1ccc(C(=O)O)cc1`: 3.69%.

On to `CN(C)C(=O)N=NC(=O)N(C)C`, for which the inhibition was 1.15%. Take `Cc1ccc(C)c(OCC(=O)N2CCN(C(=O)c3ccco3)CC2)c1`: the inhibition is -2.08%.

Turning to `Cc1ccc2occ(/C=N/NC(=O)c3ccccc3C)c(=O)c2c1`, the inhibition is 23.9%. The same measure for `O=C(CCn1c(SCC(=O)c2ccccc2)nc2ccccc2c1=O)NCc1ccc(F)cc1`: 62.5% (active); for `O=C(Nc1nc(-c2ccco2)c(-c2ccco2)s1)c1ccco1`: 28.3%; for `O=[N+]([O-])c1ccc(Sc2n[nH]c(-c3ccco3)n2)nc1`: 5.75%.

Consider `CC1(OC(=O)C2CCCC2)C(=O)C=C2C=C(c3ccc(C#N)cc3)OC=C2C1=O` (stereo not given), for which the inhibition was 24.5%. Next, `CC(NC(=O)c1ccccc1F)c1cccc2ccccc12` (stereo not given): 2.21%; `Cc1cc(C(=O)N/N=C/c2ccc(O)c([N+](=O)[O-])c2)c(C)n1-c1ccc(F)cc1`: 23.2%; `Cc1ccnc(NC(=O)CNC(=O)c2ccccc2)c1`: -2.68%.

For the compound `CSc1nnc(C2CCCN(CC(=O)Nc3ccccc3N3CCOCC3)C2)n1C(C)C` (stereo not given), the inhibition is 4.43%.

Regarding `CC(Oc1cccc(Cl)c1)C(=O)Nc1ccc(S(=O)(=O)Nc2ncccn2)cc1` (stereo not given), the inhibition was -7.06%. The same measure for `CCC1(CC)Cc2ccccc2-c2nc(CCl)[nH]c(=O)c21`: 84.7% (active). The same measure for `Cc1ccc(Cn2c(=N)c(S(=O)(=O)c3ccc(C)cc3)cc3c(=O)n4ccccc4nc32)cc1`: 1.35%. Next, `CN(C)c1ccc(S(=O)(=O)NCC(=O)NCC2CCCCC2)cc1[N+](=O)[O-]`: -5.25%; `O=[N+]([O-])c1ccc(C=Nc2ccc(Cl)cc2Cl)s1`: 38.5% (active); `CC(C)N(Cc1ccccc1)C(=O)COC(=O)c1ccccc1SCC(=O)N1CCCC1`: 8.57%.

Consider `COc1ccc(CC2c3cc(OC)c(OC)cc3CC[N+]2(C)CCC(=O)OCCCCCOC(=O)CC[N+]2(C)CCc3cc(OC)c(OC)cc3C2Cc2ccc(OC)c(OC)c2)cc1OC` (stereo not given), for which the inhibition is 11.1%. Next, `CCOc1ccc(CC(=O)NCCS(=O)(=O)N2CCN(c3ccccc3)CC2)cc1`: 2.49%; `Cc1nc2c(c(C)nn2-c2ccccc2)c(C)c1C`: 15.1%. Next, `O=C(COC(=O)CNS(=O)(=O)c1ccc(F)c(F)c1F)NC1CCCC1`: 14.3%; `COc1ccccc1C(=O)NCCC(=O)NN1C(=O)NC2(CCCCC2)C1=O`: 0.1%. The same measure for `O=[N+]([O-])c1ccc(N=Cc2c(O)ccc3ccccc23)cc1`: 37.5% (active); for `Cc1cc(C)n2nc(C(=O)OCC(=O)N(CCC#N)c3ccc(F)cc3)nc2n1`: 7.91%. As to `CC(=O)N(C1=C(Cl)C(=O)c2ccccc2C1=O)c1ccc(C(=O)O)cc1`, the inhibition is 79.7% (active). The same measure for `CCOc1ccc(S(=O)(=O)N2CCN(C(=S)NCC3CCCO3)CC2)cc1` (stereo not given): 2.59%.
